For some assays here: Measured potencies and affinities stand elsewhere.
Tests used:
Parameters in all cases: scale not given: direction of the effect not stated beside the values
[1] = biological target: Protein translocase subunit SecA (Escherichia coli (strain K12)) (UniProt P10408); assay: Assay to Identify E. coli SecA ATPase Inhibitors; assay type: functional; conditions: 30 µM
[2] = biological target: T1, Ubiquitin-activating enzyme e1, putative (Leishmania donovani (strain BPK282A1)) (UniProt E9BSI1); assay: Leishmania donovani Ubiquitin Activating Enzyme (LdE1); assay type: functional; conditions: 30 µM
T1 sequence (whole entry): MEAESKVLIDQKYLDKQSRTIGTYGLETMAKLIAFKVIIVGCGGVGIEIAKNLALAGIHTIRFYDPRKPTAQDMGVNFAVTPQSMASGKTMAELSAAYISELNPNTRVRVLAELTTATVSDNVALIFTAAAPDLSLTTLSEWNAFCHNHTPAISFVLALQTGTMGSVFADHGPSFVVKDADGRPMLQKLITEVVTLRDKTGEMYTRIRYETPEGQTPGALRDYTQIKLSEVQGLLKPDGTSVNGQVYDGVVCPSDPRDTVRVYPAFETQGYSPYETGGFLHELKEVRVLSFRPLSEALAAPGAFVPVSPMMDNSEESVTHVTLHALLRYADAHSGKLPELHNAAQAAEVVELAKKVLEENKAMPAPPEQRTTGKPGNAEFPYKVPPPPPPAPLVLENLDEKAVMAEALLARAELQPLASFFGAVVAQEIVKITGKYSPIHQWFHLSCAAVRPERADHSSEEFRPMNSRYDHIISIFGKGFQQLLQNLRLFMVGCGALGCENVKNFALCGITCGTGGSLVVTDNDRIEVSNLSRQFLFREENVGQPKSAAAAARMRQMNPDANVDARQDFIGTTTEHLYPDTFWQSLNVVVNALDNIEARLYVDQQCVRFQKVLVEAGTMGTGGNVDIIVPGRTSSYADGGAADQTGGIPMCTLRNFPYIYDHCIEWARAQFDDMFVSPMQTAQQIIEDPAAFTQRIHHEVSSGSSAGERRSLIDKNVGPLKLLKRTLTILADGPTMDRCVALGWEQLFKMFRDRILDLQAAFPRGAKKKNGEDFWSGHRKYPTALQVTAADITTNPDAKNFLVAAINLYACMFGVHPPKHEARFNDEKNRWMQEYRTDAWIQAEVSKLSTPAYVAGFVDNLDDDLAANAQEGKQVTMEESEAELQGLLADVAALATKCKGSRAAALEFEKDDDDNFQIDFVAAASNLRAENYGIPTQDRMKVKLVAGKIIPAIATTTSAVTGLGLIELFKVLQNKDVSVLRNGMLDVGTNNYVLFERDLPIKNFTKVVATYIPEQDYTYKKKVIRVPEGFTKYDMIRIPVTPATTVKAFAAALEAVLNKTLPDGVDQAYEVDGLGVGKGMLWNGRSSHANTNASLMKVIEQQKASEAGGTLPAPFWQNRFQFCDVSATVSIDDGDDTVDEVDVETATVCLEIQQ

[3] = biological target: AMP-activated protein kinase, AMPK (Homo sapiens) (UniProt P54646+O43741+P54619+Q9UGJ0+Q9Y478+Q13131+Q9UGI9); assay: AMP-dependent Kinase enzyme assay. An in vitro enzyme assay that detects ADP turnover that is directly proportional to AMPK activity. This uses naive AMPK that is activated during the assay with MK-8722; assay type: functional; conditions: 30 µM
[4] = biological target: Sialic acid-binding Ig-like lectin 9 (Homo sapiens) (UniProt Q9Y336); assay: Hs-Siglec9 ALPHAscreen SOP 20170721; conditions: 10 µM
Trypanosoma cruzi = assay: Trypanosoma cruzi phosphomannomutase and mannose-1-phosphate guanylyltransferase assay; assay type: functional; conditions: 10 µM
[5] = biological target: T2, Arginase-2, mitochondrial (Homo sapiens) (UniProt P78540); assay: in vitro enzyme assay to detect the production of urea directly proportional to the activity of Arginase II; assay type: functional; conditions: 33.3 µM; also: in the data most compounds retested in dose-response had high values
T2 sequence (whole entry): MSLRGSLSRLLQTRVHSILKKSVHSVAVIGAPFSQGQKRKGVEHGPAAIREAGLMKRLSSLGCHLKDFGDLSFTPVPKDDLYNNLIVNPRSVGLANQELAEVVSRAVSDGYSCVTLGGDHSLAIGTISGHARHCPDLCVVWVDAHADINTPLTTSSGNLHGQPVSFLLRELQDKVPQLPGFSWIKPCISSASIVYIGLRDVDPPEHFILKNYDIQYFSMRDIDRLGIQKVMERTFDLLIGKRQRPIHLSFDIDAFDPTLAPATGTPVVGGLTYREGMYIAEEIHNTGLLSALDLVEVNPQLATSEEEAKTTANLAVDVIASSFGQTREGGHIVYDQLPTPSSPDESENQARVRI

[6] = biological target: T3, Proteasome subunit beta (Trypanosoma cruzi) (UniProt O96673); assay: Trypanosoma cruzi proteasome chymotrypsin-like activity (TcProtChymo) assay.; also: in the data most compounds retested in dose-response had high values; assay type: functional; conditions: 9.37 µM
T3 sequence (whole entry): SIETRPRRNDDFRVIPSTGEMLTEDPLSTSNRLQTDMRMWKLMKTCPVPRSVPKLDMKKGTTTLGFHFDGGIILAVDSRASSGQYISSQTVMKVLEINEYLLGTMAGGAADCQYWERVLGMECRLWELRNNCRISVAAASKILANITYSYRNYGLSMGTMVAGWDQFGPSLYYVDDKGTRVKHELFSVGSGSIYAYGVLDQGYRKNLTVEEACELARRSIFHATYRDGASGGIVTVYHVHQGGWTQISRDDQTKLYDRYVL

Homo sapiens = species on record: Homo sapiens; assay: To identify inhibition of the IFN signalling (Jak-Stat) pathway via expression of an eGFP reporter gene under the control of an IFN-stimulated response element (ISRE) containing MxA promoter.; assay type: functional; conditions: 30 µM
[7] = biological target: T4, Tyrosyl-tRNA synthetase, putative (Trypanosoma cruzi (strain CL Brener)) (UniProt Q4DSP6); assay: Trypanosoma cruzi tyrosyl tRNA synthetase (TcYRS) _High Tyrosine SOP; assay type: functional; conditions: 30 µM; also: in the data most compounds retested in dose-response had high values
T4 sequence (whole entry): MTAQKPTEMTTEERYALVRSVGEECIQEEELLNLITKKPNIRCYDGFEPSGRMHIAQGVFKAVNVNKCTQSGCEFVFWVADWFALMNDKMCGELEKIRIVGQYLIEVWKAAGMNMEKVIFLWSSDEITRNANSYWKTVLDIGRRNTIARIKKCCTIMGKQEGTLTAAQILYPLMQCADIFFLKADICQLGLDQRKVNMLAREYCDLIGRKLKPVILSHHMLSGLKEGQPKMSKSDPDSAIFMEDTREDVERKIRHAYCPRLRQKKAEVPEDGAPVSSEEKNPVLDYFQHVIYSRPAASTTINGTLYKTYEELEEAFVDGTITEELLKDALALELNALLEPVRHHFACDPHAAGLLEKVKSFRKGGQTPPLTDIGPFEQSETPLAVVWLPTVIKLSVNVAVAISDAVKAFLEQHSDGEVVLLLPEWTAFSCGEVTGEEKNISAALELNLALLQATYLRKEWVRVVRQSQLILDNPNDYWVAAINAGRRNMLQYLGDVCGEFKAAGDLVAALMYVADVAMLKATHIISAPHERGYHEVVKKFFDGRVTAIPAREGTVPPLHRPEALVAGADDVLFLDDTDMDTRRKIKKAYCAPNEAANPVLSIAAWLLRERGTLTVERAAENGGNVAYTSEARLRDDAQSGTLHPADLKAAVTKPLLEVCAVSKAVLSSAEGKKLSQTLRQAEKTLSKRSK

[8] = biological target: T4, Tyrosyl-tRNA synthetase, putative (Trypanosoma cruzi (strain CL Brener)); assay: Trypanosoma cruzi tyrosyl tRNA synthetase (TcYRS) SOP; assay type: functional; conditions: 30 µM
[9] = biological target: Chromo domain-containing protein 1 (Saccharomyces cerevisiae (strain ATCC 204508 / S288c) (Baker's yeast)) (UniProt P32657); assay: ScCHD-1 Enzyme Inhibition Assay; assay type: functional; conditions: 30 µM; also: in the data most compounds retested in dose-response had high values
Chromo domain-containing protein 1 (Saccharomyces cerevisiae (strain ATCC 204508 / S288c) (Baker's yeast)), sequence (P32657 whole entry, the tested form may be a part): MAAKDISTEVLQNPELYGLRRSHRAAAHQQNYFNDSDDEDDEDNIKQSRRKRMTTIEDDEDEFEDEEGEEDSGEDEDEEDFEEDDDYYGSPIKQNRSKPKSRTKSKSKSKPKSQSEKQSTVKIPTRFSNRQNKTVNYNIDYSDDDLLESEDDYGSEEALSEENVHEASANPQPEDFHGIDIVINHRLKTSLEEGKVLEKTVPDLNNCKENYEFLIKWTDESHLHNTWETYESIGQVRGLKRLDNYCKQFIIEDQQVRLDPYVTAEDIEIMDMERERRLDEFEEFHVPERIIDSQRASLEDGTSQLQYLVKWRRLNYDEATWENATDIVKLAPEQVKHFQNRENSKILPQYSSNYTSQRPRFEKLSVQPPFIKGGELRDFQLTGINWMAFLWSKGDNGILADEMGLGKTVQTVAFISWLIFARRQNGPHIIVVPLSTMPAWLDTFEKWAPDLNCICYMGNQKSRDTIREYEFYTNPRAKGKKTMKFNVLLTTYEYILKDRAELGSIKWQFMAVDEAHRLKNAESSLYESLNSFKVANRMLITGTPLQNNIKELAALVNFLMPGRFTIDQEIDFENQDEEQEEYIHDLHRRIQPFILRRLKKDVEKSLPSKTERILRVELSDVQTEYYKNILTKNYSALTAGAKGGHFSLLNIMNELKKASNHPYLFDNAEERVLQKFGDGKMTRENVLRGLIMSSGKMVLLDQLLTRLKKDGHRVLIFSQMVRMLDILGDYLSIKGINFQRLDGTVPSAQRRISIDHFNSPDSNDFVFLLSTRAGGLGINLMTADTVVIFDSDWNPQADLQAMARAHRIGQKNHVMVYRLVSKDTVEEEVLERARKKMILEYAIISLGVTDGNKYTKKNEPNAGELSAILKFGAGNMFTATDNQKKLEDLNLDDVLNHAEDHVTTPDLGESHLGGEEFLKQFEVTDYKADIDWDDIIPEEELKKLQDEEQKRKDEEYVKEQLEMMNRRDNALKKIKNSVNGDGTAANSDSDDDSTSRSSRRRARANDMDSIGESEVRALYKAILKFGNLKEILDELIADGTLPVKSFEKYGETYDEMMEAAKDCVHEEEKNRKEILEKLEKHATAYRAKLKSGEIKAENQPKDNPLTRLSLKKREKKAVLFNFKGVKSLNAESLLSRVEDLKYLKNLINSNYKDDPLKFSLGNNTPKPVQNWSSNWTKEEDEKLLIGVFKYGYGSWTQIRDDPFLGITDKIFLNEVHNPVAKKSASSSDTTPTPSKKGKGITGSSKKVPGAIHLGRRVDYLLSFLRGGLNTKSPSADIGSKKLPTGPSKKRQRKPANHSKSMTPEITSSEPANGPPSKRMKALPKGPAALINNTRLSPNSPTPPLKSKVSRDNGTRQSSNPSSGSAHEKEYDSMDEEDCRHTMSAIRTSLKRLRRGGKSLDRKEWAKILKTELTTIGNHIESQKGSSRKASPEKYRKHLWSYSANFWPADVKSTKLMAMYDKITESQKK

Sialic acid-binding Ig-like lectin 9 (Homo sapiens), sequence (Q9Y336 whole entry): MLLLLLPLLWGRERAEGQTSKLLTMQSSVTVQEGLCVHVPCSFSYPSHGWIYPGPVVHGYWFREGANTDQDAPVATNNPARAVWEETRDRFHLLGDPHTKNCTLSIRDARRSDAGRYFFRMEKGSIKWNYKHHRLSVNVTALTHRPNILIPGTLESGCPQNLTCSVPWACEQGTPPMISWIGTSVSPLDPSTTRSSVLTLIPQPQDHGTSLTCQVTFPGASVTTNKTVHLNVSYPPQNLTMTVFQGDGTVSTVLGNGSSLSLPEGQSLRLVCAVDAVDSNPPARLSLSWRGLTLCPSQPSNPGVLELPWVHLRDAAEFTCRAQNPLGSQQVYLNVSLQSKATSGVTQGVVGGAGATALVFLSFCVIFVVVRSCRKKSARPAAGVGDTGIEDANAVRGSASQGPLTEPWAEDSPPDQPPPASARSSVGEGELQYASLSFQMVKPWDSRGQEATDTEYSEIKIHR
Protein translocase subunit SecA (Escherichia coli (strain K12)), sequence (P10408 whole entry): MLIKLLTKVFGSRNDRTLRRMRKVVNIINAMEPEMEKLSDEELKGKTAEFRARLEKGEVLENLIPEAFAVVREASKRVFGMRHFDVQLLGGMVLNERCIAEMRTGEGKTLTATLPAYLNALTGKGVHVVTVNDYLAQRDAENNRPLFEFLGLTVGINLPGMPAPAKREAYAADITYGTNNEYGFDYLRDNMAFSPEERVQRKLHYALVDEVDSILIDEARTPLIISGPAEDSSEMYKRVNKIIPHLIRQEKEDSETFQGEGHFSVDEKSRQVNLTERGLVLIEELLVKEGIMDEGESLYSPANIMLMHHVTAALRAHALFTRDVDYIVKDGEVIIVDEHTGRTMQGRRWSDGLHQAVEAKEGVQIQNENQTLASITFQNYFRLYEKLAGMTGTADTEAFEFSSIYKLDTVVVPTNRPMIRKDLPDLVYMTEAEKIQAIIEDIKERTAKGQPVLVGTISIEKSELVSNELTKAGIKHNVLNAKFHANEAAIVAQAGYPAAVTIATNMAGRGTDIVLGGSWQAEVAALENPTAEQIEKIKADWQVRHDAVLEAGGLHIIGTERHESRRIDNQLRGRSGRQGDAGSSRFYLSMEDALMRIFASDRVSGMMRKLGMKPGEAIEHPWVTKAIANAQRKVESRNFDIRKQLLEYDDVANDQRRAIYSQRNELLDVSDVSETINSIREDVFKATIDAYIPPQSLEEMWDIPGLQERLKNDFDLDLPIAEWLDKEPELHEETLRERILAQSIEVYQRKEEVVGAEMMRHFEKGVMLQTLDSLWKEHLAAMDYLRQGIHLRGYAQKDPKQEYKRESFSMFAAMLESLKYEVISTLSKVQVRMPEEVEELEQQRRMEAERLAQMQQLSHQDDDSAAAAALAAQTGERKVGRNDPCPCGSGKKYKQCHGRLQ

Row | Structure (SMILES) | Percent Effect [1] | Percent Effect [2] | Percent Effect [3] | Percent Effect [4] | Percent Effect (Trypanosoma cruzi) | Percent Effect [5] | Percent Effect [6] | Percent Effect (Homo sapiens) | Percent Effect [7] | Percent Effect [8] | Percent Effect [9]
1 | COCCN1CCC(CNC(=O)C2(c3cccc(C)c3)CC2)CC1 | -2.68% | 3.8% | 0.953% | 1.27% | -4.82% | 2.8% | 0.172% | 7.85% | 1.04% | 2.53% | -25%
2 | CC(C)N1CCC(N2CCN(C3CCC3)CC2CCO)CC1 (stereo unspecified) | -2.22% | 1.39% | -21.6% | 12% | 5.73% | 20.8% | -1.75% | -10.3% | 2.1% | 5.13% | 0.447%
3 | Cc1ccc(C(=O)NS(=O)(=O)c2cc(Cl)ccc2Cl)c(=O)[nH]1 | -2.59% | 5.41% | -4.48% | 13.3% | 4.18% | -2.4% | 4.67% | 32% | 5.94% | 23.2% | -3.61%
4 | Cc1cc(C2CCCN(C(=O)c3cnn(C)c3)C2)ccn1 (stereo unspecified) | -5.39% | 9.46% | 10.9% | 0.0727% | 5.93% | -0.696% | 12.3% | -13.7% | 8.6% | 11.7% | -9.36%
5 | Cn1cnnc1C1CCCN(C(=O)NCc2cc[nH]n2)C1 (stereo unspecified) | -1.36% | 18.4% | -12.9% | -7.02% | 4.01% | -2.16% | 9.05% | 4.39% | 6.4% | 18.5% | -8.86%
6 | CCc1nccn1C1CCCN(C(=O)c2cn3cccnc3n2)C1 (stereo unspecified) | -1.83% | 2.7% | -8.93% | 1.79% | -2.17% | 2.81% | -3.96% | -7.1% | 1.48% | -1.24% | 1.22%
7 | Cc1nc(C2CCCN2C(=O)c2cc3c(s2)CCCC3)no1 (stereo unspecified) | -3.05% | 0% | 2.69% | 3.43% | 3.95% | 4.98% | 3.51% | 5.26% | -0.49% | 0% | 5.53%
8 | CC(=O)N1CCN(C(=O)c2cnn(-c3ccccc3Cl)c2)CC1 | -5.95% | 21.6% | -7.37% | 17.5% | 6.32% | -8.82% | 9.19% | 13.8% | 8.37% | 18.5% | -9.57%
9 | CCn1nc(C(C)C)cc1C(=O)NCCCOC | -2.71% | 6.94% | 0.234% | -3.62% | 6.51% | -1.77% | 14.7% | -30.8% | 4.21% | 12.8% | -4.31%
10 | C=C(C)COCCNC(=O)C1CCCN1C(C)=O (stereo unspecified) | -2.72% | 18.2% | -0.215% | 2.93% | 7.3% | -1.78% | 5.41% | 6.11% | 5.83% | 21.9% | -8.29%
11 | CCc1cc(NCC(O)CN2CCCCC2)n2ncnc2n1 (stereo unspecified) | -4.14% | 7.89% | 2.69% | 4.78% | 1.27% | -2.37% | 15.2% | 3.03% | 4.25% | 13% | -4.78%
12 | CC(C(=O)Nc1cccc(N2CCCCC2)c1)n1cncn1 (stereo unspecified) | -7.36% | 13.5% | -9.41% | 28.7% | 3.11% | -3.61% | 10.3% | 0.641% | 5.42% | 23.5% | -10.9%
13 | O=C1CC(c2ccc(C(=O)O)cc2)c2ncn(-c3ccccc3)c2N1 (stereo unspecified) | -4.54% | 9.33% | -172% | -2.38% | 0.786% | -8.63% | 19.2% | 2.29% | 9.52% | 7.69% | -7.97%
14 | Cc1nccn1C1CCCN(C(=O)c2ccc3c(c2)nnn3C)C1 (stereo unspecified) | -3.52% | 10.5% | -2.69% | 0.191% | -4.95% | 5.75% | 9.9% | 3.52% | 4.43% | 6.17% | -4.12%
15 | O=C(CN1CCCC(Cn2cncn2)C1)NCc1ccco1 (stereo unspecified) | -2.6% | 0% | -4.08% | -5% | -8.12% | 8.27% | 7.87% | 6.12% | 1.48% | -1.24% | 4.31%
16 | Cc1ccc(C(=O)N2CCSCC2)cc1NC(=O)NCCO | -5.08% | 2.74% | 6.7% | 18.5% | 1.39% | -1.2% | 9.68% | 15.2% | 6.25% | 11.1% | -3.9%

— ChEMBL document CHEMBL3988442, “University of Dundee, Small-Polar-MMV Screening Library” (2021)
